Assay results published in PubChem BioAssay AID1159580 (chemical genetic matrix, 2015).
Among all 5,500 compounds or so, about 2,000 (36%) were called active. About 18% were inconclusive and are not listed. Cut-off read from the data, not from the text of the source: active = normalized growth mostly below about 0.91 (no sharp cut-off); inconclusive = no clear call, values can overlap the other calls; inactive = mostly above about 0.92. The list shows a part of the results.

Assay: chemical genetic growth profiling, strain panel (AID 1159580);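 note: tested at 20 µM; growth read once vehicle control cultures reached saturation at 30 °C; 1 = growth at the plate median or of vehicle wells; lower values mean less growth of the strain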
Conditions: growth OD

Measured: normalized growth

CCC1(CC)C(=O)C=CNC1=O
inactive: S. cerevisiae deletion strains, locus YJR066W, strain TOR1, hits give low values 0.961 | S. cerevisiae deletion strains, locus YKL009W, strain mrt4, hits give low values 1 | S. cerevisiae deletion strains, locus YKL068W, hits give low values 1 | S. cerevisiae deletion strains, locus YKL085W, strain MDH1 (second series), hits give low values 1 | S. cerevisiae deletion strains, locus YKL085W, strain MDH1, hits give low values 1 | S. cerevisiae deletion strains, locus YKL160W, strain elf1, hits give low values 0.992 | S. cerevisiae deletion strains, locus YKL190W, strain CNB1, hits give low values 1 | S. cerevisiae deletion strains, locus YKR001C, strain vps1, hits give low values 0.983 | S. cerevisiae deletion strains, locus YKR026C, strain gcn3, hits give low values 0.97 | S. cerevisiae deletion strains, locus YKR091W, strain srl3, hits give low values 1 | S. cerevisiae deletion strains, locus YLL001W, strain dnm1, hits give low values 0.985 | S. cerevisiae deletion strains, locus YLL026W, hits give low values 0.99 | S. cerevisiae deletion strains, locus YLL041C, strain sdh2, hits give low values 0.985 | S. cerevisiae deletion strains, locus YLR027C, strain aat2, hits give low values 0.996 | S. cerevisiae deletion strains, locus YLR039C, strain RIC1, hits give low values 1.01 | S. cerevisiae deletion strains, locus YLR058C, strain SHM2, hits give low values 1.01 | S. cerevisiae deletion strains, locus YLR102C, strain apc9, hits give low values 1.01 | S. cerevisiae deletion strains, locus YLR113W, strain HOG1, hits give low values 0.988 | S. cerevisiae deletion strains, locus YLR221C, strain rsa3, hits give low values 1.01 | S. cerevisiae deletion strains, locus YLR258W, strain gsy2, hits give low values 1.01 | S. cerevisiae deletion strains, locus YLR262C, strain YPT6 (second series), hits give low values 1.02 | S. cerevisiae deletion strains, locus YLR262C, strain YPT6, hits give low values 1.01 | S. cerevisiae deletion strains, locus YLR268W, strain sec22, hits give low values 1.01 | S. cerevisiae deletion strains, locus YLR320W, strain mms22, hits give low values 1.02 | S. cerevisiae deletion strains, locus YLR330W, strain CHS5, hits give low values 1.01 | S. cerevisiae deletion strains, locus YLR342W, strain FKS1 (second series), hits give low values 1.06 | S. cerevisiae deletion strains, locus YLR342W, strain FKS1, hits give low values 1.01 | S. cerevisiae deletion strains, locus YLR357W, strain rsc2, hits give low values 1 | S. cerevisiae deletion strains, locus YLR370C, strain arc18, hits give low values 0.997 | S. cerevisiae deletion strains, locus YLR371W, strain rom2, hits give low values 1.01 | S. cerevisiae deletion strains, locus YLR384C, strain iki3, hits give low values 0.995 | S. cerevisiae deletion strains, locus YLR418C, strain cdc73, hits give low values 1.02 | S. cerevisiae deletion strains, locus YML016C, strain PPZ1, hits give low values 1 | S. cerevisiae deletion strains, locus YML032C, strain rad52, hits give low values 0.997 | S. cerevisiae deletion strains, locus YML120C, strain ndi1, hits give low values 0.994 | S. cerevisiae deletion strains, locus YML124C, strain tub3, hits give low values 1.01 | S. cerevisiae deletion strains, locus YMR058W, strain fet3, hits give low values 0.989 | S. cerevisiae deletion strains, locus YMR078C, strain ctf18, hits give low values 1.01 | S. cerevisiae deletion strains, locus YMR125W, strain sto1, hits give low values 0.973 | S. cerevisiae deletion strains, locus YMR129W, hits give low values 0.991 | S. cerevisiae deletion strains, locus YMR205C, strain PFK2, hits give low values 1.05 | S. cerevisiae deletion strains, locus YMR223W, strain ubp8, hits give low values 1.02 | S. cerevisiae deletion strains, locus YMR231W, strain pep5, hits give low values 0.998 | S. cerevisiae deletion strains, locus YMR263W, strain SAP30, hits give low values 0.995 | S. cerevisiae deletion strains, locus YMR307W, strain GAS1, hits give low values 1.01 | S. cerevisiae deletion strains, locus YNL067W, strain RPL9B, hits give low values 0.981 | S. cerevisiae deletion strains, locus YNL071W, strain lat1, hits give low values 0.994 | S. cerevisiae deletion strains, locus YNL128W, strain TEP1, hits give low values 1.03 | S. cerevisiae deletion strains, locus YNL183C, strain NPR1, hits give low values 0.958 | S. cerevisiae deletion strains, locus YNL209W, strain ssb2, hits give low values 1 | S. cerevisiae deletion strains, locus YNL233W, strain BNI4, hits give low values 0.978 | S. cerevisiae deletion strains, locus YNL248C, strain rpa49, hits give low values 0.96 | S. cerevisiae deletion strains, locus YNL250W, strain rad50, hits give low values 1.02 | S. cerevisiae deletion strains, locus YNL271C, strain bni1, hits give low values 1.01 | S. cerevisiae deletion strains, locus YNL298W, strain CLA4, hits give low values 1 | S. cerevisiae deletion strains, locus YNL307C, strain MCK1, hits give low values 1.02 | S. cerevisiae deletion strains, locus YNL322C, strain KRE1 (second series), hits give low values 0.992 | S. cerevisiae deletion strains, locus YNL322C, strain KRE1, hits give low values 0.999 | S. cerevisiae deletion strains, locus YNR049C, strain mso1, hits give low values 0.994 | S. cerevisiae deletion strains, locus YNR052C, strain pop2, hits give low values 1.01 | S. cerevisiae deletion strains, locus YOL006C, strain TOP1, hits give low values 0.966 | S. cerevisiae deletion strains, locus YOL012C, strain htz1 0.962 | S. cerevisiae deletion strains, locus YOL147C, strain pex11, hits give low values 1.01 | S. cerevisiae deletion strains, locus YOR001W, strain rrp6, hits give low values 0.971 | S. cerevisiae deletion strains, locus YOR061W, strain CKA2, hits give low values 1.01 | S. cerevisiae deletion strains, locus YOR069W, strain VPS5, hits give low values 1.01 | S. cerevisiae deletion strains, locus YOR070C, strain gyp1, hits give low values 1 | S. cerevisiae deletion strains, locus YOR080W, strain dia2, hits give low values 0.999 | S. cerevisiae deletion strains, locus YOR083W, strain WHI5, hits give low values 0.984 | S. cerevisiae deletion strains, locus YOR106W, strain vam3, hits give low values 1.01 | S. cerevisiae deletion strains, locus YOR136W, strain idh2, hits give low values 0.994 | S. cerevisiae deletion strains, locus YOR144C, strain elg1, hits give low values 1 | S. cerevisiae deletion strains, locus YOR184W, strain ser1, hits give low values 1.02 | S. cerevisiae deletion strains, locus YOR231W, strain MKK1, hits give low values 0.98 | S. cerevisiae deletion strains, locus YOR265W, strain rbl2, hits give low values 0.996 | S. cerevisiae deletion strains, locus YOR270C, strain vph1, hits give low values 0.994 | S. cerevisiae deletion strains, locus YOR290C, strain snf2, hits give low values 0.965 | S. cerevisiae deletion strains, locus YOR316C, strain cot1, hits give low values 1.01 | S. cerevisiae deletion strains, locus YPL051W, strain arl3, hits give low values 0.985 | S. cerevisiae deletion strains, locus YPL078C, strain atp4, hits give low values 0.968 | S. cerevisiae deletion strains, locus YPL106C, strain sse1, hits give low values 1 | S. cerevisiae deletion strains, locus YPL240C, strain hsp82, hits give low values 1.02 | S. cerevisiae deletion strains, locus YPL256C, strain CLN2, hits give low values 1.01 | S. cerevisiae deletion strains, locus YPR119W, strain clb2, hits give low values 1 | S. cerevisiae deletion strains, locus YPR141C, strain kar3, hits give low values 1 | S. cerevisiae deletion strains, locus YPR163C, strain tif3, hits give low values 1.01 | S. cerevisiae deletion strains, locus YPR167C, strain met16, hits give low values 1.01 | S. cerevisiae deletion strains, strain wtn01, hits give low values 1.02 | S. cerevisiae strains, strain wild type, hits give low values 0.996
